Screens as filed in PubChem.
Mot1-301 SUMO = SUMOylation pathway inhibition by Mot1-301 growth rescue; S. cerevisiae Mot1-301 growth rescue, ATP luminescence, 38.5C; percent above DMSO median, 100 means doubled; growth rescue, % at 18.8 µM; 1% of 320,000 active; AID 2716;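 active = every valid replicate shows activation above 250% relative to neutral control wells; inactive = the rest, any valid replicate at or below 250%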;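 also: OY570 slx delta 5 strain wells were the positive control but not used for scaling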
sPLA2-III inh = Blocks human group III sPLA2 activity. Q9NZ20. QFRET BODIPY PC-A2 liposome hydrolysis, fluorescence. inhibition, % at 12.2 µM. 0.56% of 370,000 active;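 active = inhibition above mean plus 3 SD of compounds lying within the high and low control bounds, cut at about 19% in these data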;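 also: 0% = median of test compound wells and 100% = no enzyme DMSO wells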
Target sequence (Q9NZ20 whole entry, looked up): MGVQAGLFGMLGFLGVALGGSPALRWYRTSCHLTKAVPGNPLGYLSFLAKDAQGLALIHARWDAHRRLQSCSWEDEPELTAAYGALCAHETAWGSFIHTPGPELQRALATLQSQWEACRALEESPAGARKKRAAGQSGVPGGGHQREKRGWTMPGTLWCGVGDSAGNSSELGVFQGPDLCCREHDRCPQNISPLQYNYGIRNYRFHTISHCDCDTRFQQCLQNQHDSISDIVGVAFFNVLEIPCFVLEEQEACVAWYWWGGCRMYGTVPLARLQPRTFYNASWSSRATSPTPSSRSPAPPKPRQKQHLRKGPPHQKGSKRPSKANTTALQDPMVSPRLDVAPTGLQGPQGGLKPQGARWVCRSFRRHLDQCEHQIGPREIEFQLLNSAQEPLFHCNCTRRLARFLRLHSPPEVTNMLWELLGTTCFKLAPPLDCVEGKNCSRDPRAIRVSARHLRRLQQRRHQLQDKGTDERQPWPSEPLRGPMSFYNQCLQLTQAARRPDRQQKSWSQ
SKN-1 inh = C. elegans SKN-1 inhibition; C. elegans VP596 Pgst-4::GFP/RFP ratio, acrylamide-induced, 24 h; inhibition, % at 21.8 µM; 0.49% of 360,000 active;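 active = interference check ratio from 0.5 to 1.5 plus GFP to RFP signal ratio inhibition reaching or exceeding a fixed threshold, cut at about 30% in these data, passing the limit was not always enough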
Efflux pump inh = antifungal efflux pump inhibition, Nile Red retention | S. cerevisiae Candida pump triplex | 0.44% of 330,000 active | inhibition, % at 10 µM;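 active = plate passing quality check with inhibition over a set limit, or well fluorescence over plate mean plus 4 SD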;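 also: Nile Red retained in pooled yeast measured as flow cytometry median fluorescence; 0% = buffer negative control and 100% = Enniatin B positive control; higher means more Nile Red kept so more efflux inhibition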
Mot1 SUMO dose = inhibits SUMO pathway, affecting Mot1-301 yeast growth; growth activity, percent, % at 42 µM; 2,300 tested, under 10 active; AID 493004; shares compounds with Mot1-301 SUMO; S. cerevisiae Mot1-301 galactose growth, ATP luminescence, 24 h; -100 = growth of slx-deleted rescue strain;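 active = Signal drops as the depositor expects, and the fitted half-maximal dose is no more than ten times the top valid tested dose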;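 also: more negative values mean stronger growth rescue toward the control strain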
Numbers without * were called inactive. Rows were chosen to be rich in hits. Some 2.2% of all compounds tested hit in one or more screens of this group.

Screening Fc1ccc(-c2cc(C(F)(F)F)nc(NCc3cccs3)n2)cc1 returned Mot1-301 SUMO 457.7*, sPLA2-III inh 12.4, SKN-1 inh 6.7, Efflux pump inh 0.2 and Mot1 SUMO dose 0.6.
For O=S1(=O)c2c(cccc2N2CCSCC2)Oc2ccccc2CN1Cc1cn(Cc2ccc(Cl)cc2)nn1 the results were sPLA2-III inh -2.4.
Screening CCCCn1c(N)c(N(CCC(C)C)C(=O)CCN2C(=O)C3CC=CCC3C2=O)c(=O)[nH]c1=O (centres undefined) returned Mot1-301 SUMO 308.8, sPLA2-III inh 1.5, SKN-1 inh 4.0 and Efflux pump inh -0.1.
`CC(=O)OCC(OC(C)=O)C(OC(C)=O)C(OC(C)=O)C(=O)Nc1ccccc1` (centres undefined) gave Mot1-301 SUMO 385.6*, sPLA2-III inh 1.7, SKN-1 inh -7.5, Efflux pump inh -0.1 and Mot1 SUMO dose -0.2.
Screening CCOc1ccccc1OCC(=O)Nc1cccc(S(=O)(=O)NC2=NCCCCC2)c1 returned Mot1-301 SUMO -15.3, sPLA2-III inh 8.5, SKN-1 inh 5.8 and Efflux pump inh -0.1.
`COc1ccc(-n2c3c(cc(C(=O)NCC(=O)c4ccccc4)c2=O)C(=O)CC(C)(C)C3)cc1` gave Mot1-301 SUMO 443.0*, sPLA2-III inh -11.9, SKN-1 inh 3.1, Efflux pump inh -2.8 and Mot1 SUMO dose -0.2.
COc1ccc2nc(C)cc(SCC(=O)Nc3c(C)cc(C)cc3C)c2c1 was read as Mot1-301 SUMO -15.4, sPLA2-III inh 6.0, SKN-1 inh 1.5 and Efflux pump inh 1.0.
Screening O=C(Nc1nc2ccccc2[nH]1)c1cccc([N+](=O)[O-])c1 returned Mot1-301 SUMO 4.1, sPLA2-III inh 10.9, SKN-1 inh -0.6 and Efflux pump inh 0.0.
`Cc1ccccc1Nc1c([N+](=O)[O-])ccc2c1=NC1(CCCCC1)N=2` gave Mot1-301 SUMO 768.1*, sPLA2-III inh 13.3, SKN-1 inh 24.6, Efflux pump inh -0.1 and Mot1 SUMO dose -0.2.
COc1ccc(S(=O)(=O)NCC(=O)N(CC(=O)NCc2ccco2)Cc2ccccc2)cc1 was read as Mot1-301 SUMO 642.2*, sPLA2-III inh -9.5, SKN-1 inh 14.4, Efflux pump inh -0.1 and Mot1 SUMO dose 0.3.
Screening CCc1ccc2nc(N(CCCN(C)C)C(=O)c3ccc(S(=O)(=O)N4CCCc5ccccc54)cc3)sc2c1 returned Mot1-301 SUMO -21.2, sPLA2-III inh -20.0, SKN-1 inh -8.8 and Efflux pump inh 0.1.
`Cn1ncc(C#N)c1NC(=O)C1CC(c2ccc(Cl)c(Cl)c2)=NO1` (centres undefined) gave Mot1-301 SUMO -12.7, sPLA2-III inh 3.4, SKN-1 inh 19.8 and Efflux pump inh -0.1.
CC(=O)N1CCOc2ccc(S(=O)(=O)N3CCN(c4cc(C)ccc4C)CC3)cc21 was read as Mot1-301 SUMO -4.3, sPLA2-III inh -0.6, SKN-1 inh 13.0 and Efflux pump inh 0.0.
COc1cc2c(cc1OC)N1C(=O)CC(OCC(=O)O)C3C4CC5(CCN5C(=O)C4=O)C2C31 (centres undefined) was read as Mot1-301 SUMO -17.3, sPLA2-III inh 5.3, SKN-1 inh -4.1 and Efflux pump inh -0.2.
O=C1CCCC2=C1C(c1ccncc1)c1c(nc(SCc3ccccc3Cl)[nH]c1=O)N2 (centres undefined) was read as Mot1-301 SUMO 682.4*, sPLA2-III inh 3.0, SKN-1 inh 13.3, Efflux pump inh 0.1 and Mot1 SUMO dose 0.0.
Screening NC(=S)N/N=C/c1cccc(O)c1O returned Mot1-301 SUMO 629.9*, sPLA2-III inh 9.7, SKN-1 inh 1.8, Efflux pump inh 0.1 and Mot1 SUMO dose 0.0.
Screening Cc1ccc(-n2nc3c(=O)n(C(C)C(=O)NCCc4cccs4)nc(C)c3c2C)cc1 (centres undefined) returned Mot1-301 SUMO 232.5, SKN-1 inh -1.5 and Efflux pump inh 0.1.
`C/C(CC(=O)NC1CCCCC1)=N\NC(=O)Cc1ccc(-c2ccccc2)cc1` gave Mot1-301 SUMO 437.0*, sPLA2-III inh -1.2, SKN-1 inh -8.7, Efflux pump inh 0.3 and Mot1 SUMO dose -0.1.
For Cc1ccccc1Nc1cc(=O)oc2ccccc12 the results were Mot1-301 SUMO 370.2*, sPLA2-III inh -4.3, SKN-1 inh 6.6, Efflux pump inh -0.1 and Mot1 SUMO dose 0.8.
Screening O=C(Nc1ccc(S(=O)(=O)NC2=NCCCCC2)cc1)c1ccc(C(F)(F)F)cc1 returned Mot1-301 SUMO 450.9*, SKN-1 inh 4.1, Efflux pump inh 0.1 and Mot1 SUMO dose -0.9.
For CN(CCCC(=O)Nc1ccc(OC(F)F)cc1)S(=O)(=O)c1ccc(F)cc1 the results were Mot1-301 SUMO 4.3, sPLA2-III inh -15.9, SKN-1 inh -4.6 and Efflux pump inh -0.2.
Screening COc1ccccc1N(CC(=O)NCC1CCCO1)C(=O)CCC(=O)Nc1cc(C)on1 (centres undefined) returned Mot1-301 SUMO 751.8*, sPLA2-III inh 3.4, SKN-1 inh -5.1, Efflux pump inh 0.0 and Mot1 SUMO dose -0.2.
Screening O=C1NC(=O)N(Cc2ccccc2)C1=O returned Mot1-301 SUMO active, sPLA2-III inh 1.0, SKN-1 inh 17.9, Efflux pump inh 0.1 and Mot1 SUMO dose 0.8.
Screening CCC(C)(C)C1CCc2[nH]nc(C(=O)NC3CCCC3)c2C1 (centres undefined) returned Mot1-301 SUMO 150.9, sPLA2-III inh 8.1, SKN-1 inh 10.1 and Efflux pump inh 0.0.
`O=S1(=O)C=CCN1Cc1cn(Cc2cccc(C(F)(F)F)c2)nn1` gave sPLA2-III inh -1.1.
COc1ccc(C(=O)NCC(=O)Nc2ccccc2)cc1OC was read as Mot1-301 SUMO 449.2*, sPLA2-III inh 4.1, SKN-1 inh -4.8, Efflux pump inh 0.1 and Mot1 SUMO dose 0.6.
CN(C)C(=O)c1cnc(Cc2c[nH]c3ccccc23)c(I)c1 was read as sPLA2-III inh -34.6 and SKN-1 inh 5.4.
Screening CC(=O)Nc1ccc(C(=O)NCCCOC(C)C)cc1 returned Mot1-301 SUMO 797.6*, sPLA2-III inh 0.3, SKN-1 inh 3.7, Efflux pump inh 0.0 and Mot1 SUMO dose 0.1.
Cc1ccc(-c2ccc(/C=N/n3cnnc3)o2)cc1 was read as Mot1-301 SUMO 504.7*, sPLA2-III inh 2.7, SKN-1 inh 10.1, Efflux pump inh 0.2 and Mot1 SUMO dose -0.6.
Screening O=C(C1CCCC1)N1CCCC(Nc2ccc(F)cc2)C1 (centres undefined) returned Mot1-301 SUMO 1.1, sPLA2-III inh 4.2, SKN-1 inh -5.1 and Efflux pump inh 0.0.
Screening NC(=O)C1CCN(C2CC(=O)N(c3ccc(F)c(Cl)c3)C2=O)CC1 (centres undefined) returned Mot1-301 SUMO 649.2*, sPLA2-III inh 4.6, SKN-1 inh -7.5, Efflux pump inh 0.1 and Mot1 SUMO dose -0.8.
`C/C(N)=C(/C#N)C(=O)CSc1nnc(-c2ccccc2)n1C` gave Mot1-301 SUMO 538.8*, sPLA2-III inh 4.8, SKN-1 inh -21.1, Efflux pump inh 0.0 and Mot1 SUMO dose -0.2.
`COc1ccc(Nc2cc(NCCCO)c([N+](=O)[O-])c3nonc23)cc1` gave Mot1-301 SUMO 382.4*, sPLA2-III inh 8.6, SKN-1 inh 1.0, Efflux pump inh 0.1 and Mot1 SUMO dose 0.2.
For COC(=O)C1CCN(S(=O)(=O)Cc2ccccc2)CC1 the results were Mot1-301 SUMO 688.7*, sPLA2-III inh 6.8, SKN-1 inh -10.0, Efflux pump inh -0.6 and Mot1 SUMO dose 0.3.
`C=CCSc1nnc(-c2cccc3ccccc23)o1` gave sPLA2-III inh 4.0, SKN-1 inh -3.5 and Efflux pump inh 0.4.
Screening C[C@H]1CN=C(Nc2ccccc2)N1CCC1CCCC1 returned Mot1-301 SUMO 920.7*, sPLA2-III inh 1.3, SKN-1 inh 18.4, Efflux pump inh -0.1 and Mot1 SUMO dose -0.1.
